Screens as filed in PubChem.
Most compounds without a hit are left out; they make up all but 3.9% or so of the library.
BoNT-F LC inh: inhibitors of Botulinum neurotoxin F light chain protease | Multiplex microsphere protease cleavage assay, flow cytometry | inhibition, % at 10 µM | 360,000 compounds, 0.22% hits; in the data active = inhibition above about 35%, passing the limit was not always enough; inconclusive = no clear call, values can overlap the other calls; note: plate controls were buffer without enzyme for full effect and enzyme alone for no effect
SARS 3CLpro inh: SARS-CoV 3CLpro protease inhibition; AID 1706; 290,000 compounds, 0.14% hits; recombinant SARS-CoV 3CLpro, quenched FRET peptide cleavage; inhibition, % at 6 µM; in the data active = inhibition above about 12%
BoNT-A LC inh2: BoNT A light chain protease inhibition; inhibition, % at 10 µM; 360,000 compounds, 0.17% hits; multiplex microsphere protease substrate cleavage, flow cytometry; note: plate controls were buffer without enzyme for full effect and enzyme alone for no effect
Bead autofluor: flagged as autofluorescent in microsphere protease counterscreen. compound autofluorescence counterscreen, microsphere flow cytometry; stronger effect = higher value. fluorescence intensity (concentration not given with the values). 360,000 compounds, 3.1% hits. AID 624483; in the data active = fluorescence intensity above about 16000; inconclusive = no clear call, values can overlap the other calls
VHR inh abs: blocks human VHR1 dual specificity phosphatase. P51452. recombinant VHR phosphatase, pNPP absorbance. inhibition, % at 13.3 µM. 290,000 compounds, 0.52% hits. AID 1654; in the data active = inhibition above about 50%
Anthrax LF inh2: inhibitors of Bacillus anthracis lethal factor protease; AID 588501; multiplex microsphere protease cleavage assay, LF; 360,000 compounds, 0.12% hits; inhibition, % at 10 µM; note: plate controls were buffer without enzyme for full effect and enzyme alone for no effect
Target sequence (P15917 whole entry, looked up): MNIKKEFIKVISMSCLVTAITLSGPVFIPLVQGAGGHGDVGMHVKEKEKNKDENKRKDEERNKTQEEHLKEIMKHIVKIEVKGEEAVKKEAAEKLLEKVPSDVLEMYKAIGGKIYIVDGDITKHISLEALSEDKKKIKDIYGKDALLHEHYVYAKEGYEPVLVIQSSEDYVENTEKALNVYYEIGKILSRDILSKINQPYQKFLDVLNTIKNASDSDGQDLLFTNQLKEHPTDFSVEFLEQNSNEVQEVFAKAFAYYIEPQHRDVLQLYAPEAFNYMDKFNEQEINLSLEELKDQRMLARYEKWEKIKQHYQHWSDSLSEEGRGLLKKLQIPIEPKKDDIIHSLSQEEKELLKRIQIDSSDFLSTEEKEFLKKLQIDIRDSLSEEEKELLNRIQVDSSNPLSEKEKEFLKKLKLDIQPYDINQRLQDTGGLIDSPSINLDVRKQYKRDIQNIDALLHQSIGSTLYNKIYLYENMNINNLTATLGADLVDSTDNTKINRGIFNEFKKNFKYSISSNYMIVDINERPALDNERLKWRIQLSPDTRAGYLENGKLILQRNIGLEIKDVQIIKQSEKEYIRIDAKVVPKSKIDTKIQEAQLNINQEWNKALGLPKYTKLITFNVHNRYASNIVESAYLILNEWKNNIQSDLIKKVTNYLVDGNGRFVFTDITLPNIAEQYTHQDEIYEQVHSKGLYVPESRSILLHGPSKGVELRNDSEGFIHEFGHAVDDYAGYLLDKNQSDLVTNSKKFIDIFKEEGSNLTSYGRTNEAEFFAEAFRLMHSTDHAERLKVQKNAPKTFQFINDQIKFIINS
* = called active by the depositor; ? = inconclusive; nt = not tested or not shown. Cut-off read from the data, not from the text of the source, unless noted: active = inhibition above about 30%; inconclusive = no clear call, values can overlap the other calls; inactive = below that.

SMILES | BoNT-F LC inh | SARS 3CLpro inh | BoNT-A LC inh2 | Bead autofluor | VHR inh abs | Anthrax LF inh2
CN(Cc1ccccc1)C(=O)NC1CCCCC1 | -10.7 | 2.0 | ? | 22110* | -9.4 | 0.6
O=C(c1ccc(Br)o1)N1CCN(C23CC4CC(CC(C4)C2)C3)CC1 | -7.2 | -0.5 | 1.7 | 6261 | 55.5* | 1.7
CC(=O)c1ccc(NC(=O)C(C)Sc2nnnn2C)cc1 (stereo not given) | -5.5 | -5.8 | -4.2 | 23749* | 1.5 | 0.2
Cc1ccc(OCCN2C(=O)c3ccccc3C2=O)cc1 | 0.1 | -4.5 | 2.2 | 22823* | 3.6 | -1.1
CCc1nnc(SCCSc2nnc(CC)n2N)n1N | 2.3 | -0.8 | -0.2 | 2392 | 10.6 | -1.3
Cc1nnc(Sc2c(N)n(C)c(=O)n(C)c2=O)s1 | -2.7 | 1.5 | 0.5 | 20250* | 13.3 | -6.9
CCn1c(SCc2nc(CC(=O)Nc3ccccc3OC)no2)nnc1-c1cccs1 | -2.1 | 1.4 | -0.9 | 22928* | 35.9 | -5.6
O=C(CSc1ncn(-c2ccccc2)n1)Nc1ccc2c(c1)OCO2 | -12.5 | 2.7 | -1.2 | 10774 | 21.9 | -6.2
COc1ccc(C(=O)c2sc3nc(C)cc(-c4cccs4)c3c2N)cc1OC | 47.2* | -1.7 | 70.9* | 7178 | -10.0 | 49.0*
O=C1CC(N2CCN(C/C=C/c3ccccc3)CC2)C(=O)N1Cc1ccc(N2CCCC2=O)cc1 (stereo not given) | -2.5 | -1.8 | 0.4 | 19939* | 42.7 | -7.3
O=C(NCCc1ccccc1)c1noc2c1CCCCC2 | 0.4 | 2.2 | 2.9 | 19823* | 21.3 | 0.2
Cc1ccc(N2C(=O)NC(=O)/C(=C/c3ccc(OC(=O)c4cccs4)cc3)C2=O)cc1 | -5.6 | 7.3 | ? | 24767* | 23.7 | -4.3
CCCCNC(=O)c1c(N)n(CCCOC)c2nc3ccccc3nc12 | -4.3 | -3.7 | 2.8 | 21009* | -0.2 | 5.9
CC1(C(=O)N2CCOCC2)CCCCC1 | ? | -1.6 | -3.4 | 4118 | -6.8 | 7.0
O=C(NCC(c1ccco1)N1CCCC1)c1ccc(Cl)c(S(=O)(=O)N2CCc3ccccc32)c1 (stereo not given) | -4.2 | nt | -2.2 | 8349 | nt | -11.8
CC(=O)NC12CC3CC(C1)CC(C(=O)N1CCN(S(=O)(=O)c4ccccc4C#N)CC1)(C3)C2 | -2.6 | nt | 0.9 | 6283 | nt | 3.7
CCCCCCNC(=O)Cc1nc2nc(C)cc(C)n2n1 | 3.5 | -0.7 | 3.4 | 20841* | 13.1 | -5.7
CCCN(C)C[C@H]1OCc2cnnn2CCCC(=O)N([C@H](C)CO)C[C@@H]1C | 1.2 | nt | -0.2 | 4140 | nt | 1.7
CN(C)c1ccc2nc3ccc(=O)cc-3sc2c1 | -3.4 | nt | 3.9 | 2898 | nt | -2.0
COc1ccc(/C=N/NC(=O)Cc2csc(Nc3cccc(C(F)(F)F)c3)n2)cc1C | -11.3 | -0.5 | 0.0 | 3354 | 16.5 | -3.0
CCN1CCN(C(c2cccs2)C(C)NC(=O)c2ccco2)CC1 (stereo not given) | 1.8 | -2.8 | -0.2 | 23437* | 35.6 | 0.4
CC(=NCCN1CCCCC1)c1c(O)[nH]c(=O)[nH]c1=O | -1.0 | 1.7 | -0.8 | 16267* | 23.8 | -1.0
N#CCCN/N=C(/Cc1nc2ccccc2[nH]1)c1ccc(Cl)cc1 | nt | 1.6 | nt | nt | 10.9 | nt
CCOC(=O)c1ccc(N2C(=O)c3n[nH]c(C)c3C2c2ccc(OC)c(OC)c2)cc1 (stereo not given) | 4.1 | -0.3 | ? | 19224* | 19.9 | 1.0
O=S(=O)(c1c(F)cccc1F)N1CCCC2CCCCC21 (stereo not given) | -8.0 | nt | -0.7 | 3926 | nt | 0.3
SMILES | BoNT-F LC inh | SARS 3CLpro inh | BoNT-A LC inh2 | Bead autofluor | VHR inh abs | Anthrax LF inh2
COc1cccc(-n2nnc3c(=O)n(CC(=O)Nc4ccccc4C)cnc32)c1 | 6.5 | -2.6 | 0.1 | 6249 | 33.6 | -5.8
N=c1n(Cc2ccccc2)c2ccccc2n1CC(O)c1ccco1 (stereo not given) | nt | -3.6 | nt | nt | 43.8 | nt
COc1cnc(-c2cccc(C(F)(F)F)c2)c(NC(=O)c2cc3ccccc3s2)n1 | -7.7 | nt | -0.3 | 3902 | nt | -7.0
O=C(O)CC1(CC(=O)Nc2ccccc2N2CCOCC2)CCCC1 | nt | 7.1 | nt | nt | 13.3 | nt
CN1C(=O)CC(N2CCN(C(=O)CN3CCCC3)CC2)C1=O (stereo not given) | -6.3 | -2.2 | -2.1 | 24470* | -1.0 | 0.7
Cc1ccnc(N/C=C(\C#N)c2nc(-c3cccc(Br)c3)cs2)c1 | 38.7* | -1.0 | 55.7* | 8599 | -7.9 | 39.4*
CCC(C)(C(=O)NC1CCCC1)N(C)C(=O)c1ccccn1 (stereo not given) | -4.9 | 1.2 | -0.5 | 3255 | 33.2 | 0.4
O=C1OCCC1Sc1nnc(-c2cccc(Br)c2)o1 (stereo not given) | 0.2 | -3.8 | 1.5 | 20056* | -12.2 | -3.4
CCCCNC(=S)NNc1c(Cl)cc(Cl)cc1Cl | -4.6 | -0.5 | -0.8 | 4382 | 51.3* | -6.4
Cc1cc(/C=N\NC(=O)CC(=O)NC2CCCCC2)c(C)n1-c1ccc(Cl)c(Cl)c1 | -3.8 | 5.3 | -2.7 | 24080* | 26.9 | -3.1
CC(C)(C)c1ccc(SCCc2ccccn2)cc1 | ? | -1.0 | ? | 4099 | 3.5 | -3.0
Cc1ccc2sc(NC(=O)CSc3nc(C)cc(C)c3C#N)nc2c1 | 2.8 | 3.9 | ? | 22663* | 28.7 | -1.2
CCOC(=O)N1CCN(C(=O)c2ccccc2NC(=O)c2ccc(OC)cc2)CC1 | -4.5 | 2.7 | -1.8 | 23728* | -11.2 | -4.1
Brc1ccc2c(c1)C(c1ccc(N3CCOCC3)cc1)=NNC(c1cccs1)=N2 | -1.3 | -0.7 | 2.9 | 19294* | -25.6 | -8.3
C=CCNC(=O)c1ccc(N(CC=C)S(C)(=O)=O)cc1 | 11.6 | -1.2 | 0.6 | 4837 | -9.2 | -3.1
COc1ccccc1/C=C(\C#N)C(=O)c1cccn1C | -18.6 | 2.1 | -7.0 | 3088 | 38.5 | 6.1
O=C1CC(N2CCOCC2)C(=O)N1Cc1ccc(N2CCCC2=O)cc1 (stereo not given) | -0.6 | -2.2 | -0.5 | 5105 | -0.9 | -6.3
O=C1CCC[C@@H]2[C@H]3CCC[N+]4([O-])CCC[C@@H](CN12)[C@@H]34 (stereo not given in full) | 5.2 | 1.0 | 2.8 | 3519 | 19.7 | -6.6
COc1ccc(Cl)cc1NS(=O)(=O)c1cccc(C(=O)NCCCN2CCOCC2)c1 | -2.9 | nt | -0.3 | 3085 | nt | -4.4
CCCC(=O)Nc1ccc2oc(-c3ccc(OC)c(Br)c3)nc2c1 | 3.3 | -4.0 | 2.9 | 21634* | 1.5 | -5.7
CC(C)OCCCn1c(=O)c2ccccc2n2c(CCC(=O)O)nnc12 | 6.2 | -1.2 | -2.9 | 3279 | -10.3 | -10.4
CC(C)CCSc1nc(N2CCOCC2)c2c(c1C#N)CC(C)(C)OC2 | 3.8 | 4.6 | 3.5 | 19440* | 8.2 | -10.8
COc1cccc(NC(=O)c2cc(Cl)nnc2Cl)c1 | -0.4 | 6.5 | 0.0 | 2819 | 14.7 | 0.6
COc1nc(N)c(S(=O)(=O)c2ccccc2)cc1C#N | 1.1 | 1.4 | ? | 22871* | 9.1 | -0.2
O=C(CCCn1c(SCC(=O)NCC2CCCO2)nc2ccccc2c1=O)NCc1ccccc1 (stereo not given) | 2.6 | 3.1 | 0.3 | 22190* | 28.6 | -5.7
CC(C)=C(C#N)c1nc2ccccc2s1 | -14.2 | 5.4 | -2.3 | 11486 | -4.1 | -1.4
